Compounds without any hit were thinned out: in the full panel of roughly 83,000, 20% have a hit.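 Values shown are percent growth following 48 h exposure of cells in 96-well plates to a single concentration of compound; below 10 was considered active.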 Unmarked numbers belong to inactive results. The source made the active and inactive calls.
Columns and labels:
Test in all cases: NCI-60 one-dose screen, 48 h (100 = growth as untreated, 0 = no growth, -100 = all killed)
Details in all cases: 10 µM
T-47D breast = system: T-47D breast
BT-549 breast = system: BT-549 breast
MDA-MB-435 melanoma = system: MDA-MB-435 melanoma
SW-620 colon = system: SW-620 colon
MCF7 breast = system: MCF7 breast
HCT-116 colon = system: HCT-116 colon
HCC-2998 colon = system: HCC-2998 colon
KM12 colon = system: KM12 colon

Row | SMILES | growth (T-47D breast) [%] | growth (BT-549 breast) [%] | growth (MDA-MB-435 melanoma) | growth (SW-620 colon) | growth (MCF7 breast) | growth (HCT-116 colon) | growth (HCC-2998 colon) [%] | growth (KM12 colon) [%]
1 | C/C(=N\O)c1ccc(NC(=O)CSc2nnc(-c3ccccc3)n2-c2ccccc2)cc1 | 79.6 | 20.9 | 100% | 83.1% | 104% | 28.6% | 91.1 | 73.3
2 | Nc1ccn(Cc2nnc(CCC(=O)c3nc4ccccc4[nH]3)o2)c(=O)n1 | 71.6 | 74.5 | 91.9% | 83.5% | 35.7% | 63.8% | 79.8 | 84.4
3 | O=[N+]([O-])c1cccc(/C=N/NC(=S)NC23CC4CC(CC(C4)C2)C3)c1 | 88.7 | 100 | 84.8% | 88.5% | 66.9% | 61.1% | 103 | 95.2
4 | CC(C)c1cc(N=O)cc(C(C)C)c1O | 108 | 111 | 109% | 100% | 103% | 110% | 104 | 111
5 | COc1ccc(/C=C2\CCCC3=C2NC(N)=NC3c2ccc(OC)c(OC)c2)cc1OC (stereo not drawn) | 78.6 | 36.1 | 30.8% | 40.7% | 27.6% | 7.91% (active) | 88 | 32.1
6 | CCN(CC)CCCC(C)Nc1c2ccc(Cl)cc2nc2ccc(OC)cc12 (stereo not drawn) | 14 | 56.2 | -18.9% (active) | -19.1% (active) | -11.6% (active) | 12.3% | 15.3 | 22.1
